Experimental findings from PubChem BioAssay (NCI) are described below.

SMILES strings stand for the structures. About 83,000 compounds went through this panel and 20% of them were active in at least one assay; those are over-represented in the sample as a whole.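 In brief: 96-well plates, 48 h treatment, single concentration, percent growth endpoint.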 Activity calls are given as the source filed them. How the source made its calls: active means growth percent below 10; inactive means the rest.

The subject of the experiment is OVCAR-4 ovarian. Put plainly: NCI-60 one-dose screen, 48 h (100 = growth as untreated, 0 = no growth, -100 = all killed). The conditions noted are these: 10 µM unless noted.
Turning to `C=C1C(=O)O[C@H]2[C@H]1CC/C(COC(=O)NCCc1ccc(Br)cc1)=C\CC[C@@]1(C)O[C@@H]21`, the growth was 30% (inactive).

As to `COc1ccc(C(=O)/C=C/c2ccc(/C=C/c3cc(OC)c(OC)c(OC)c3)cc2)cc1`, the growth was 65.7% (inactive).

With `COc1ccc(C2CC(=O)Nc3c2c(C)nn3-c2nc3ccccc3[nH]2)cc1OC` (stereo not drawn), the growth is 62% (inactive). The value for `O=C(O)c1ccc(-n2cc(CNc3ccc(C(F)(F)F)cc3)c(-c3ccccc3)n2)cc1` was 95.4% (inactive); that for `C=C1C(=O)O[C@H]2[C@H]1CC/C(COC(=O)NCCc1cccc(OC)c1)=C\CC[C@@]1(C)O[C@@H]21` was 39.9% (inactive). Consider `Nc1ccc(S(=O)(=O)c2ccc(Cl)cc2)cc1`, for which the growth was 110% (inactive). Turning to `C/C(=C\c1csc(C)n1)[C@@H]1C[C@@H]2O[C@]2(C)CCC[C@H](C)[C@H](O)[C@@H](C)C(=O)C(C)(C)[C@@H](O)CC(=O)N1`, the growth is 14.8% (inactive).

On to `CCNC(=O)C1CCCN1C(=O)C(CCCN=C(N)N)NC(=O)C(CC(C)C)NC(=O)C(CC(C)C)NC(=O)C(Cc1ccc(O)cc1)NC(=O)C(CO)NC(=O)C(Cc1c[nH]c2ccccc12)NC(=O)C(Cc1cnc[nH]1)NC(=O)C1CCC(=O)N1` (stereo not drawn), for which the growth was 91.3% (inactive). As for `O=C(O)C(=Cc1c2ccccc2cc2ccccc12)C(=O)O`, the growth is 117% (inactive). As to `CCCCCCCCCCn1cc[n+](C)c1`, the growth was 22.7% (inactive). With `Cc1oc2ncnc(Nc3ccccc3)c2c1C(=O)NCCO`, the growth was 103% (inactive).

For `O=C(Nc1ccc(I)cc1)c1cc([N+](=O)[O-])ccc1O`, the growth was 30.3% (inactive).

For `C[C@]12CC[C@@H]3c4cc(O)c(O)cc4CC[C@H]3[C@@H]1CC[C@@H]2O`, the growth is 49.7% (inactive).

In the case of `O=C1C2=C(C(=O)c3c(O)ccc(O)c31)N(c1cccnc1)Cc1ccccc1O2`, the growth is -95% (active).

With `CCCCCCc1nc2c(c(C)nn2-c2ccccc2)c2c1CCCCC2`, the growth was 115% (inactive). With `COc1ccc(-c2nc3sccn3c2-c2ccnc(NCCCNS(=O)(=O)c3ccc(C)cc3)n2)cc1` the figure was 42.9% (inactive). `NC(=O)c1cccc(N2Cc3ccccc3OC3=C2C(=O)c2c(O)ccc(O)c2C3=O)c1`: the growth was -93.5% (active). The value for `Nc1cccc2c1CN(C1CCC(=O)NC1=O)C2=O` (stereo not drawn) was 105% (inactive). The value for `COc1ccc2c(c1)C(=O)/C(=C/c1ccc(O)cc1)O2` was 85.2% (inactive); that for `COc1cccc(-c2nc3sccn3c2-c2ccnc(NCCCNS(=O)(=O)c3ccc(F)cc3)n2)c1` was 25.2% (inactive). With `O=C1NCC(c2cc3ccccc3[nH]c2=O)Nc2ccccc21` (stereo not drawn), the growth is 104% (inactive). On to `COC1=CC(c2ccc[nH]2)=N/C1=C\c1[nH]c(C)c(C(=O)CCCCC(=O)NCc2ccccc2)c1C`, for which the growth is 50.8% (inactive). With `COc1ncc(-c2ccc3ncnc(Nc4cccc(Cl)c4)c3c2)cc1NS(=O)(=O)C1CC1` the figure was 34.8% (inactive); with `C=C1C(=O)O[C@H]2[C@H]1CC/C(Cn1cc(-c3ccsc3)nn1)=C\CC[C@@]1(C)O[C@@H]21`, -46.6% (active); with `C=C1C(=O)O[C@H]2[C@H]1CC/C(COC(=O)NCCc1ccc(OC)cc1)=C\CC[C@@]1(C)O[C@@H]21`, 17.4% (inactive). With `CCN(C(=O)c1cc2ccccc2[nH]1)[C@H]1CCC[C@@H](NCc2ccc(OC)cc2)C1` the figure was 83.3% (inactive); with `COc1ccc(C2NC3=C(CCCC3)C(C#N)(C#N)C2(C#N)C#N)cc1` (stereo not drawn), 98.1% (inactive); with `CCCCCc1c(C)[nH]c(/C=c2\[nH]/c(=C3/C=c4ccccc4=N3)cc2OC)c1C`, 4.16% (active). With `Nc1c(C(=O)Nc2cccc(Cl)c2Cl)sc2nc3c(cc12)C(=O)CCC3` the figure was 104% (inactive). In the case of `O=C1CCC/C=C\C[C@H]2C=CC(=O)/C2=C/C[C@H](C/C=C\CC(F)(F)F)O1`, the growth is 20.6% (inactive).

As for `COc1ccc(/C=C/C(=O)/C=C/c2cc3ccc(Cl)cc3[nH]c2=O)cc1`, the growth is 92.9% (inactive).

On to `N#Cc1c(NC(=O)c2ccc([N+](=O)[O-])o2)[n+]([O-])c2cc(F)c(F)cc2[n+]1[O-]`, for which the growth is 102% (inactive). The value for `CC(CCc1ccccc1)NC(=O)c1n[nH]c(=O)c2ccccc12` (stereo not drawn) was 102% (inactive); that for `COc1ccc(/C=C/c2cc(N3CCOCC3)c3cc(F)c(F)cc3n2)cc1OC` was 35.8% (inactive). The value for `CC(C)C[C@H](NC(=O)Cn1ccc(NCc2ccccc2)cc1=O)B(O)O` was 48.2% (inactive). In the case of `CCNc1nc(N2CC(=O)Nc3cc(OC)ccc32)c2ccccc2n1`, the growth is 20.4% (inactive). With `COc1ccc(/C=C/c2nc(N3CCOCC3)c3nc(Cl)c(Cl)cc3n2)cc1OC` the figure was 108% (inactive). With `O=S=Nc1ccc([N+](=O)[O-])cc1` the figure was 101% (inactive).
